Measurements published in PubChem BioAssay.
Results filed as inconclusive are left out. Active and inactive are the calls of the source.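 The calls were made as follows, unless noted: active = binding below the plate cutoff, the plate median minus 3 SD, with a reading above zero; inconclusive = below the plate cutoff but reading exactly zero; inactive = the rest.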

What was measured:
[1] = yeast TOR pathway RPL19A-GFP modulators, primary screen, cell-based, S. cerevisiae, multiplex flow cytometry (AID 1862; in the data active = percent of DMSO control GFP below about 86%;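 also: lower values mimic rapamycin by blocking the RPL19A rise seen in DMSO cells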); conditions: S. cerevisiae RPL19A-GFP strain, flow cytometry fluorescence, 3 h; at 10 µM; stronger effect = lower value
[2] = modulators of MEP2-GFP levels in yeast, primary screen, S. cerevisiae, multiplex flow cytometry (AID 1867;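 active = GFP response, as percent of the DMSO control, above the screen-wide mean plus 3 SD, about 139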;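 also: median GFP channel fluorescence of barcode-gated MEP2-GFP cells measured by flow cytometry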); conditions: S. cerevisiae MEP2-GFP strain, 3 h, at 10 µM, stronger effect = higher value, 100% means same as DMSO wells
[3] = modulators of CIT2-GFP expression in yeast, primary screen, S. cerevisiae, GFP fusion, multiplex flow cytometry (AID 1870;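 active = percent response above a set limit, the screen-wide mean plus 3 SD, cut at about 130% in these data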;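 also: barcoded CIT2-GFP strain pooled with four other GFP strains with rapamycin as positive control; median GFP fluorescence per well over plate mean of DMSO wells so 100% = DMSO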); conditions: 3 h, at 10 µM, stronger effect = higher value
[4] = modulators of LAP4-GFP expression in yeast, primary screen, S. cerevisiae, multiplex flow cytometry (AID 1873;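 active = GFP signal, as percent of the solvent control, above the screen mean plus 3 SD, about 149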); conditions: 3 h, at 10 µM, stronger effect = higher value
[5] = modulators of AGP1-GFP expression in yeast TOR pathway, primary screen, cell-based, multiplex flow cytometry, S. cerevisiae (AID 1887;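 active = GFP signal above the screen-wide mean plus 3 SD, that is over about 124.5% of the solvent control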;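 also: AGP1-GFP fusion strain of S. cerevisiae within a five-strain barcoded multiplex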); conditions: 3 h, at 10 µM, stronger effect = higher value
[6] = inhibitors of CD8+ T cell-vesicle binding, pilot screen, LFA-1/ICAM-1 modulator project, MLPCN validation set, flow cytometry (AID 2523;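 active = response below a set limit, under 55% cells CD8-positive and vesicle-bound, and CD8 cells' 90th-percentile brightness under 279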;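 as to vesicle binding response: mean PE anti-B7-1 fluorescence of CD8+ cells relative to row control; 100% = QL9-loaded vesicles with DMSO vehicle in the same plate row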); conditions: 2C mouse CD8+ T cells, at 7 µM, stronger effect = lower value; double positive events: measured here: CD8+/vesicle+ event percentage
[7] = target: Integrin beta-1 (Homo sapiens) + Integrin alpha-4 (Homo sapiens) (UniProt P13612+P05556); assay: inhibition of HUTS-21 binding to VLA-4, pilot screen, VLA-4 allosteric modulator project, U937 cells, HUTS-21 mAb, flow cytometry, validation set (AID 2674;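 active = inhibition above 50%, about 3 SD of the validation set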;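 also: antibody binding induced by the VLA-4 ligand LDV present at three times its Kd; 0% = LDV ligand with antibody and no compound and 100% = antibody without LDV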); conditions: HUTS-21 LIBS mAb binding, at 6.7 µM, stronger effect = higher value, binding induced by LDV ligand
Sequence of Integrin beta-1 (Homo sapiens) + Integrin alpha-4 (Homo sapiens) (P05556 whole entry, looked up): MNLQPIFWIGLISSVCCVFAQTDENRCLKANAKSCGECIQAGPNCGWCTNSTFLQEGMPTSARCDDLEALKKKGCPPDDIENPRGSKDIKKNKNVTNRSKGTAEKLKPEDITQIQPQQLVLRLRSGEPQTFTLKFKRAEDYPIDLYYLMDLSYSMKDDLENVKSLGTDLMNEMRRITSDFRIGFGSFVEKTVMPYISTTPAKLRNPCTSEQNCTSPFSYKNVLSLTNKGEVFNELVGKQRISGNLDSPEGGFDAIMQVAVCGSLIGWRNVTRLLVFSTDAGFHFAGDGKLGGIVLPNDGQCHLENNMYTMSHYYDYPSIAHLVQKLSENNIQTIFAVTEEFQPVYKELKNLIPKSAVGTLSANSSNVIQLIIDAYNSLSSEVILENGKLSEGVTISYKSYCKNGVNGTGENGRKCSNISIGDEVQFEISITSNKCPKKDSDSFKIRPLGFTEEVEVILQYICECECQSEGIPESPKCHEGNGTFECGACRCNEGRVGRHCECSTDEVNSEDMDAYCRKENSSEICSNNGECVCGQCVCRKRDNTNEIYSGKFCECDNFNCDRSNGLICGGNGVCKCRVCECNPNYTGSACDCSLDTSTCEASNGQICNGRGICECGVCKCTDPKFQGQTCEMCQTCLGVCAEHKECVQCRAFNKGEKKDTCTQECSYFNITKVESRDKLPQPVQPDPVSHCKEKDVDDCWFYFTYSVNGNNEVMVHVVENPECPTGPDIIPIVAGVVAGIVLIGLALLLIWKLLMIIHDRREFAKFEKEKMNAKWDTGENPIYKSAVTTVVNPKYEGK
Sequence of Integrin beta-1 (Homo sapiens) + Integrin alpha-4 (Homo sapiens) (P13612 whole entry, looked up): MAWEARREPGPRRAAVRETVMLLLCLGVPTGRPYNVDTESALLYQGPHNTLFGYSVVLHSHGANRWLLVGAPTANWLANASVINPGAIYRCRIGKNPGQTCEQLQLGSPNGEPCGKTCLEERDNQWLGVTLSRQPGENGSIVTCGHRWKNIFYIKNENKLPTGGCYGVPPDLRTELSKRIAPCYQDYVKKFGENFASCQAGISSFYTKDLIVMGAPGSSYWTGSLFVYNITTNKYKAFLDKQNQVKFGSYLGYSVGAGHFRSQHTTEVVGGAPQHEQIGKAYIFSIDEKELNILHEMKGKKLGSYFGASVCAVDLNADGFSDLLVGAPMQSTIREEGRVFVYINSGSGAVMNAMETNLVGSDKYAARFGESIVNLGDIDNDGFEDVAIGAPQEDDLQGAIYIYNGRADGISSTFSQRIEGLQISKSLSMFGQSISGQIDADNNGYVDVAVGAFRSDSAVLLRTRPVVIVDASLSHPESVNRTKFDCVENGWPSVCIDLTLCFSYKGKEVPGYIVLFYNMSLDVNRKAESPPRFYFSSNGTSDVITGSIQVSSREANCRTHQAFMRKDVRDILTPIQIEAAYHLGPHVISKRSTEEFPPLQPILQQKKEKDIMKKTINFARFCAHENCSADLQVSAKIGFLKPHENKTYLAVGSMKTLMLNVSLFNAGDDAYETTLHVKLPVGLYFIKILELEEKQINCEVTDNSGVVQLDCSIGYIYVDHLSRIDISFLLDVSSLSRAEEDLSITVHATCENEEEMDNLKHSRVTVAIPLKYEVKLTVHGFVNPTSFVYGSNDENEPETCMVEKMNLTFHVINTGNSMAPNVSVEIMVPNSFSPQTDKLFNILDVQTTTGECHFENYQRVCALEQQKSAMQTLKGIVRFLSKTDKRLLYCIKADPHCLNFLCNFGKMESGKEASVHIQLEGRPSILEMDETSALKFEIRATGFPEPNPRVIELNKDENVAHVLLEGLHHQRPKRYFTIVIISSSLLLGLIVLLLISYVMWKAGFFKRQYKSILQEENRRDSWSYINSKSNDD

[8] = superoxide lowering in aged yeast cells, pilot screen, validation compound set (AID 2706;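 active = superoxide response below 65% of plate, a cut near 3 SD across the whole screen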;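 also: yeast exposed to compound for one week at 30 degrees C before staining; 100% = mean of all compound wells on the same plate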); conditions: S. cerevisiae aging, superoxide DHE fluorescence; at 10 µM, stronger effect = lower value
[9] = target: Beta-adrenergic receptor kinase 1 (Homo sapiens) (UniProt P25098); assay: GRK2 binders displacing RNA aptamer, biochemical, validation, human GRK2, bead flow cytometry (AID 488806;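 active = aptamer binding inhibition above 30%, about 3 SD of noise from non-fluorescent compounds; inactive = inhibition at or below 30%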); conditions: bead-bound GRK2, FAM-aptamer displacement, at 10 µM, stronger effect = higher value
Sequence of Beta-adrenergic receptor kinase 1 (Homo sapiens) (P25098 whole entry, looked up): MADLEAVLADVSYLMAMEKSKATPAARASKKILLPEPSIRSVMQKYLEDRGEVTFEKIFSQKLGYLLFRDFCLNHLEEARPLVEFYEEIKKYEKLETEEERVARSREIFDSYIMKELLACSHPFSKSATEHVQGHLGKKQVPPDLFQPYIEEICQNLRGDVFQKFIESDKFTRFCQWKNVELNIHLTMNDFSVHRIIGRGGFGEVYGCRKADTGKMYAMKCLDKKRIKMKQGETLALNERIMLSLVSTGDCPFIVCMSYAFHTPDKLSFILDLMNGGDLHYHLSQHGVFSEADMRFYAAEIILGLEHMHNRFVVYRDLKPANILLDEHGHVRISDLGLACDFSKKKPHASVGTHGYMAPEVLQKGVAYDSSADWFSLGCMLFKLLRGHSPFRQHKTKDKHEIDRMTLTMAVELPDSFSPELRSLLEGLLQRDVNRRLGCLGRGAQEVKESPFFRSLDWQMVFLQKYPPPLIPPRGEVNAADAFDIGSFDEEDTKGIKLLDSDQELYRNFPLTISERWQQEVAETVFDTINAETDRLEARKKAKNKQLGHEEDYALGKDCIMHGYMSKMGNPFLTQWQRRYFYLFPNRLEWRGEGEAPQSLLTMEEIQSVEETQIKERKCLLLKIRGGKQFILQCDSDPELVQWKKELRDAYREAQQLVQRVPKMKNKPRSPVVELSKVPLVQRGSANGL

[10] = target: AP-2 complex subunit beta (Homo sapiens) (UniProt P63010); assay: inhibitors of arrestin peptide binding to AP2, pilot screen, biochemical, validation set, GST-AP2 beads, flow cytometry (AID 504541;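 active = inhibition above 54%, about 3 SD of non-fluorescent compounds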;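 also: AP2 carries R879A mutation and is captured from E. coli lysate; bead-bound FITC arrestin peptide fluorescence measuring arrestin peptide binding to AP2; 0% = DMSO wells and 100% = excess unlabeled arrestin peptide control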); conditions: FITC arrestin peptide, at 10 µM, stronger effect = higher value, AP2 beta2 appendage fragment, R879A mutant
Sequence of AP-2 complex subunit beta (Homo sapiens) (P63010 whole entry, looked up, the tested form may be a part, one chain of several): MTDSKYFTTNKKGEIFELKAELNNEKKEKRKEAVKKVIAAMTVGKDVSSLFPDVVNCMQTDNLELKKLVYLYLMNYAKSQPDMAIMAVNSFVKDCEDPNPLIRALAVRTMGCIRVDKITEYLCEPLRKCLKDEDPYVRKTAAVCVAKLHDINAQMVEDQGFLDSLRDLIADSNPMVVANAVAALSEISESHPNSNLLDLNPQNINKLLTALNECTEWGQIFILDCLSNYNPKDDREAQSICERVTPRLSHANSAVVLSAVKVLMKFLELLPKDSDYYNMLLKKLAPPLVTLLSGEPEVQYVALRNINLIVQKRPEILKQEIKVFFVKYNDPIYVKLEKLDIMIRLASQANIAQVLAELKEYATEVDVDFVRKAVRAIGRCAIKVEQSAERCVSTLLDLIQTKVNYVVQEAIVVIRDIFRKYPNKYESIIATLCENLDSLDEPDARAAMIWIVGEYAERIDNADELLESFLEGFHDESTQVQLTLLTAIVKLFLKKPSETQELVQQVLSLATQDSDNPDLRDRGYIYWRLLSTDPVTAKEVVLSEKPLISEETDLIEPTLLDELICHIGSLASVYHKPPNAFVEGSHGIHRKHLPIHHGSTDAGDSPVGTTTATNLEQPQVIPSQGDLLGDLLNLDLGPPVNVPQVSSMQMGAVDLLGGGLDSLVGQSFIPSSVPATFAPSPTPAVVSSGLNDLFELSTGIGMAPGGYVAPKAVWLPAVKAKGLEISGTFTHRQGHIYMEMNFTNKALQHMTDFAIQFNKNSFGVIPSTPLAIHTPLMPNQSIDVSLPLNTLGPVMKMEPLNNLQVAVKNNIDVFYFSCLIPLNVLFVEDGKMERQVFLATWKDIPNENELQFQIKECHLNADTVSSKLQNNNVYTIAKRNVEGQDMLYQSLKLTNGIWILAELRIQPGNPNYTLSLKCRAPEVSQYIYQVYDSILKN

[11] = yeast V-ATPase proton transport modulators, S. cerevisiae, pHLuorin, HTS validation (AID 504600; in the data active = response above about 15%;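 also: plate controls were DMSO for no effect and reference compound for full effect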); conditions: S. cerevisiae pHLuorin cytosolic pH, at 10 µM, stronger effect = higher value
[12] = test system: anti-desmoglein-3 scFv antibody binding to human DSG3; assay: inhibitors of anti-DSG3 scFv binding to DSG3, pilot screen, biochemical, validation compound set, bead-based, flow cytometry (AID 588368); conditions: Protein G beads, DSG3-Fc, scFv-GFP binding, at 10 µM, stronger effect = lower value;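 also: signal is the median channel fluorescence of bead-bound GFP antibody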
[13] = inhibitors of fungal efflux pumps CDR1, CDR2, MDR1, pilot screen, validation compound set, multiplex, phenotypic (AID 588506;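 active = efflux inhibition above 0.42, the validation set average plus 4 SD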;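 also: Nile Red retained in cells so higher fluorescence means more efflux inhibition; 0 = negative control wells and 1 = enniatin B 25 µM full block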); conditions: S. cerevisiae pump-expressing triplex, Nile Red efflux flow cytometry; at 10 µM; stronger effect = higher value; the pumps come from Candida albicans
[14] = target: ATP-binding cassette sub-family B member 6 (Homo sapiens) (UniProt Q9NP58); assay: ABCB6 transporter inhibitors, pilot screen, K562-ABCB6 cells, flow cytometry, validation set (AID 588550;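 active = inhibition above the screen-wide mean plus 3 SD, about 51%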;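 also: 0% = DMSO wells and 100% = benzethonium chloride 70 µM positive control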); conditions: K562-ABCB6 porphyrin accumulation, 1 h, at 10 µM, stronger effect = higher value
Sequence of ATP-binding cassette sub-family B member 6 (Homo sapiens) (Q9NP58 whole entry, looked up): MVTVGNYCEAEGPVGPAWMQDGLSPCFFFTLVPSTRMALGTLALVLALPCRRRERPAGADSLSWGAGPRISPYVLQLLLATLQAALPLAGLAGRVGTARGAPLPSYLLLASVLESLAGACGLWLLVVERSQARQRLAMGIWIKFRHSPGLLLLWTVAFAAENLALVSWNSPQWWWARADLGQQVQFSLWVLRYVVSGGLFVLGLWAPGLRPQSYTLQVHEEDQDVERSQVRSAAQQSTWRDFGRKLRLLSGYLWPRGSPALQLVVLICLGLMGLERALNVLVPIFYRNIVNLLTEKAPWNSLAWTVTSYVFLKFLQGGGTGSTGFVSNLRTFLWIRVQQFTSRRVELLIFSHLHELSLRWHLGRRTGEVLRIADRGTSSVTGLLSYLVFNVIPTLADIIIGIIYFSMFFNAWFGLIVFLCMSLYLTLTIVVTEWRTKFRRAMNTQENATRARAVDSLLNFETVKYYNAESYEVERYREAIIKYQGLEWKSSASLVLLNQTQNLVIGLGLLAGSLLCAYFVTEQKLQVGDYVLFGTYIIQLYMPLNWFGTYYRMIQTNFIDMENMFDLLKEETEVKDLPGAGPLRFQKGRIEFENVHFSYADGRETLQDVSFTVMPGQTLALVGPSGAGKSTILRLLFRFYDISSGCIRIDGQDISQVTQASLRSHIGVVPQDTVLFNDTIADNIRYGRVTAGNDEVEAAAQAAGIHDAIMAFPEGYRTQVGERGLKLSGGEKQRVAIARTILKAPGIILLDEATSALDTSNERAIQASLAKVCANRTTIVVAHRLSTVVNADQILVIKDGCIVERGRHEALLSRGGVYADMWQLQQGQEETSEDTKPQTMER

[15] = promoters of myeloid differentiation in arrested cells, primary screen, cell-based, GFP/MAC1 double positive, flow cytometry, validation set (AID 588685;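 active = differentiation response of at least 50%, scaled between solvent and reference control, from cells with both markers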;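 also: compound exposure lasts four days before antibody staining and flow analysis; 0% = DMSO wells and 100% = 5 µM fulvestrant positive control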); conditions: ER-HoxA9 marrow cells, stronger effect = higher value, normalized: vehicle 0, fulvestrant 100

Row | Structure (SMILES) | percent of DMSO control GFP [1] | GFP response vs DMSO [2] | percent response of DMSO control [3] | GFP response vs DMSO [4] | GFP response, % of DMSO [5] | double positive events [6] [%] | vesicle binding response [6] | inhibition [7] | superoxide response (% of plate) [8] | aptamer binding inhibition [9] | inhibition [10] | response [11] | binding (% of control) [12] | efflux inhibition (fraction of control) [13] | inhibition [14] | differentiation response [15]
1 | O=C1C=CC(=O)C(C2=C3C(=O)N(CCc4ccccc4)CC(=O)N3CCC2)=C1 | 106% (inactive) | 103% (inactive) | 102% (inactive) | 94.3% (inactive) | 104% (inactive) | 42.5 | 92.7% (inactive) | -30.1% (inactive) | 115% (inactive) | 3% (inactive) | 12% (inactive) | -0.59% (inactive) | 101% (inactive) | -0.28 (inactive) | 8% (inactive) | -18% (inactive)
2 | COC(=O)c1[nH]c2ccccc2c1NC(=O)CN1CCN(C/C=C/c2ccccc2)CC1 | 108% (inactive) | 106% (inactive) | 99.8% (inactive) | 88.3% (inactive) | 96.1% (inactive) | 55.6 | 154% (inactive) | -42.2% (inactive) | 98% (inactive) | 0% (inactive) | 3.15% (inactive) | 3.35% (inactive) | 108% (inactive) | 0.25 (inactive) | 8% (inactive) | -13.1% (inactive)
3 | CCOC(=O)c1ccccc1NC(=O)c1ccc(F)cc1 | 101% (inactive) | 108% (inactive) | 103% (inactive) | 92.3% (inactive) | 91.8% (inactive) | 60.4 | 102% (inactive) | 10.9% (inactive) | 100% (inactive) | 3% (inactive) | 6.01% (inactive) | -5.23% (inactive) | 98.8% (inactive) | 0.37 (inactive) | 13% (inactive) | -13.1% (inactive)
4 | CCn1cc(C(=O)O)c(=O)c2cnc(N3CCNCC3)nc21 | 99.1% (inactive) | 99.9% (inactive) | 104% (inactive) | 91.3% (inactive) | 99.7% (inactive) | 61 | 164% (inactive) | 7.22% (inactive) | 85.2% (inactive) | 0% (inactive) | 32.7% (inactive) | -7.56% (inactive) | 99% (inactive) | -0.31 (inactive) | 6% (inactive) | -19.6% (inactive)
5 | Cc1ccccc1-c1coc2cc(O)ccc2c1=O | 98.5% (inactive) | 96.9% (inactive) | 90% (inactive) | 116% (inactive) | 97.3% (inactive) | 60.2 | 187% (inactive) | -21.7% (inactive) | 89.2% (inactive) | 4% (inactive) | 30.2% (inactive) | 0.4% (inactive) | 99.1% (inactive) | -0.05 (inactive) | 8% (inactive) | -14.7% (inactive)
